Experiments:
Assay in all cases: SPOT peptide array binding signal intensity (averaged, normalized) (arbitrary units (background-subtracted, floor 0; scale differs between SH3 domains)); higher = stronger binding of the SH3 domain to the peptide
[1] = molecular target: SpBzz1-D2
Description: (§1)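 GST-tagged SH3 domains from S. cerevisiae (Sc), A. gossypii (Ag), C. albicans (Ca) and S. pombe (Sp) were incubated at 10 ug/ml overnight at 4 C on cellulose SPOT membranes carrying 292 synthetic 15-mer peptides mined from the S. cerevisiae proteome (cysteines replaced by serines). Binding was detected with anti-GST antibody, HRP secondary and chemiluminescence, quantified with Genespotter, and reported as normalized spot intensities averaged over biological replicates.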

[2] = molecular target: SpCyk3
Description: as §1

[3] = molecular target: SpHof1
Description: as §1

[4] = molecular target: SpHof1-2
Description: as §1

[5] = molecular target: SpHof1-3
Description: as §1

[6] = molecular target: SpHse1
Description: as §1

[7] = molecular target: SpLsb1
Description: as §1

[8] = molecular target: SpLsb4
Description: as §1

[9] = molecular target: SpMyo1
Description: as §1

[10] = molecular target: SpNbp2
Description: as §1

[11] = molecular target: SpPex13
Description: as §1

[12] = molecular target: SpRvs167
Description: as §1

[13] = molecular target: SpSla1-D1-D2
Description: as §1

[14] = molecular target: SpSla1-D3
Description: as §1

[15] = molecular target: AgAbp1
Description: as §1

[16] = molecular target: AgBbc1
Description: as §1

[17] = molecular target: AgBem1-D1
Description: as §1

[18] = molecular target: AgBzz1-D1
Description: as §1

[19] = molecular target: AgBzz1-D2
Description: as §1

[20] = molecular target: AgCyk3
Description: as §1

[21] = molecular target: AgFus1
Description: as §1

[22] = molecular target: AgHof1
Description: as §1

[23] = molecular target: AgHse1
Description: as §1

[24] = molecular target: AgLsb1
Description: as §1

[25] = molecular target: AgLsb4
Description: as §1

[26] = molecular target: AgMyo5
Description: as §1

[27] = molecular target: AgNbp2
Description: as §1

[28] = molecular target: AgRvs167
Description: as §1

[29] = molecular target: AgSho1
Description: as §1

[30] = molecular target: AgSla1-D1-D2
Description: as §1

[31] = molecular target: AgSla1-D3
Description: as §1

[32] = molecular target: CaAbp1-D1
Description: as §1

[33] = molecular target: CaAbp1-D2
Description: as §1

[34] = molecular target: CaBbc1
Description: as §1

[35] = molecular target: CaBem1-D1
Description: as §1

[36] = molecular target: CaBzz1-D1
Description: as §1

[37] = molecular target: CaBzz1-D2
Description: as §1

[38] = molecular target: CaCyk3
Description: as §1

[39] = molecular target: CaFus1
Description: as §1

[40] = molecular target: CaHof1
Description: as §1

[41] = molecular target: CaHse1
Description: as §1

[42] = molecular target: CaLsb1
Description: as §1

[43] = molecular target: CaLsb4
Description: as §1

[44] = molecular target: CaMyo5
Description: as §1

[45] = molecular target: CaNbp2
Description: as §1

[46] = molecular target: CaRvs167
Description: as §1

[47] = molecular target: CaRvs167-3
Description: as §1

[48] = molecular target: CaSho1
Description: as §1

[49] = molecular target: CaSla1-D1-D2
Description: as §1

[50] = molecular target: CaSla1-D3
Description: as §1

[51] = molecular target: ScAbp1
Description: as §1

[52] = molecular target: ScBbc1
Description: as §1

[53] = molecular target: ScBem1-D1
Description: as §1

[54] = molecular target: ScBzz1-D1
Description: as §1

[55] = molecular target: ScBzz1-D2
Description: as §1

[56] = molecular target: ScCyk3
Description: as §1

[57] = molecular target: ScFus1
Description: as §1

[58] = molecular target: ScHof1
Description: as §1

[59] = molecular target: ScHse1
Description: as §1

[60] = molecular target: ScLsb1
Description: as §1

[61] = molecular target: ScLsb2
Description: as §1

[62] = molecular target: ScLsb3
Description: as §1

[63] = molecular target: ScLsb4
Description: as §1

[64] = molecular target: ScMyo3
Description: as §1

[65] = molecular target: ScMyo5
Description: as §1

[66] = molecular target: ScNbp2
Description: as §1

[67] = molecular target: ScPex13
Description: as §1

[68] = molecular target: ScRvs167
Description: as §1

[69] = molecular target: ScSho1
Description: as §1

[70] = molecular target: ScSla1-D1-D2
Description: as §1

[71] = molecular target: ScSla1-D3
Description: as §1

[72] = molecular target: SpAbp1-D1
Description: as §1

[73] = molecular target: SpBbc1
Description: as §1

[74] = molecular target: SpBzz1-D1
Description: as §1

LSKRLPLRFPEHTSS
SPOT peptide array binding signal intensity [1]: ≤ 0 | SPOT peptide array binding signal intensity [2]: ≤ 0 | SPOT peptide array binding signal intensity [3]: 86 | SPOT peptide array binding signal intensity [4]: 36.2 | SPOT peptide array binding signal intensity [5]: 538 | SPOT peptide array binding signal intensity [6]: 403 | SPOT peptide array binding signal intensity [7]: 4.75 | SPOT peptide array binding signal intensity [8]: 1200 | SPOT peptide array binding signal intensity [9]: 3.75 | SPOT peptide array binding signal intensity [10]: 32 | SPOT peptide array binding signal intensity [11]: 2 | SPOT peptide array binding signal intensity [12]: 143 | SPOT peptide array binding signal intensity [13]: ≤ 0 | SPOT peptide array binding signal intensity [14]: ≤ 0

RRSKSLPITPKSIFN
SPOT peptide array binding signal intensity [15]: 47 | SPOT peptide array binding signal intensity [16]: 30.8 | SPOT peptide array binding signal intensity [17]: 374 | SPOT peptide array binding signal intensity [18]: 59 | SPOT peptide array binding signal intensity [19]: 25 | SPOT peptide array binding signal intensity [20]: 6.5 | SPOT peptide array binding signal intensity [21]: 79.5 | SPOT peptide array binding signal intensity [22]: 125 | SPOT peptide array binding signal intensity [23]: 306 | SPOT peptide array binding signal intensity [24]: 1.5 | SPOT peptide array binding signal intensity [25]: 78.5 | SPOT peptide array binding signal intensity [26]: 0.5 | SPOT peptide array binding signal intensity [27]: 27 | SPOT peptide array binding signal intensity [28]: 0.667 | SPOT peptide array binding signal intensity [29]: 2230 | SPOT peptide array binding signal intensity [30]: 350 | SPOT peptide array binding signal intensity [31]: ≤ 0 | SPOT peptide array binding signal intensity [32]: 144 | SPOT peptide array binding signal intensity [33]: 310 | SPOT peptide array binding signal intensity [34]: 103 | SPOT peptide array binding signal intensity [35]: 55 | SPOT peptide array binding signal intensity [36]: 146 | SPOT peptide array binding signal intensity [37]: 61 | SPOT peptide array binding signal intensity [38]: 13.5 | SPOT peptide array binding signal intensity [39]: 368 | SPOT peptide array binding signal intensity [40]: 1 | SPOT peptide array binding signal intensity [41]: 1 | SPOT peptide array binding signal intensity [42]: 1 | SPOT peptide array binding signal intensity [43]: 57 | SPOT peptide array binding signal intensity [44]: 3 | SPOT peptide array binding signal intensity [45]: 128 | SPOT peptide array binding signal intensity [46]: 2.33 | SPOT peptide array binding signal intensity [47]: 8.25 | SPOT peptide array binding signal intensity [48]: 353 | SPOT peptide array binding signal intensity [49]: 1140 | SPOT peptide array binding signal intensity [50]: 0.5 | SPOT peptide array binding signal intensity [51]: 84 | SPOT peptide array binding signal intensity [52]: 11 | SPOT peptide array binding signal intensity [53]: 88 | SPOT peptide array binding signal intensity [54]: 31 | SPOT peptide array binding signal intensity [55]: 12.5 | SPOT peptide array binding signal intensity [56]: 54 | SPOT peptide array binding signal intensity [57]: 47.5 | SPOT peptide array binding signal intensity [58]: ≤ 0 | SPOT peptide array binding signal intensity [59]: 420 | SPOT peptide array binding signal intensity [60]: 2.5 | SPOT peptide array binding signal intensity [61]: 1 | SPOT peptide array binding signal intensity [62]: ≤ 0 | SPOT peptide array binding signal intensity [63]: 8 | SPOT peptide array binding signal intensity [64]: 8.5 | SPOT peptide array binding signal intensity [65]: 2 | SPOT peptide array binding signal intensity [66]: 47 | SPOT peptide array binding signal intensity [67]: ≤ 0 | SPOT peptide array binding signal intensity [68]: 0.333 | SPOT peptide array binding signal intensity [69]: 4000 | SPOT peptide array binding signal intensity [70]: 2340 | SPOT peptide array binding signal intensity [71]: 54 | SPOT peptide array binding signal intensity [72]: 205 | SPOT peptide array binding signal intensity [73]: 1.5 | SPOT peptide array binding signal intensity [74]: 204 | SPOT peptide array binding signal intensity [1]: ≤ 0 | SPOT peptide array binding signal intensity [2]: 3 | SPOT peptide array binding signal intensity [3]: 2190 | SPOT peptide array binding signal intensity [4]: 1340 | SPOT peptide array binding signal intensity [5]: 1120 | SPOT peptide array binding signal intensity [6]: 216 | SPOT peptide array binding signal intensity [7]: ≤ 0 | SPOT peptide array binding signal intensity [8]: 64.5 | SPOT peptide array binding signal intensity [9]: 24.8 | SPOT peptide array binding signal intensity [10]: 39.5 | SPOT peptide array binding signal intensity [11]: 5 | SPOT peptide array binding signal intensity [12]: 4.33 | SPOT peptide array binding signal intensity [13]: 1130 | SPOT peptide array binding signal intensity [14]: ≤ 0
